Growth data for 40 molecules are collected here from PubChem BioAssay (NCI).

Compounds without any hit were thinned out: in the full panel of roughly 83,000, 20% have a hit.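 48-hour exposure, single concentration, 96-well plates; percent growth endpoint where 0 means no net growth. Active: below 10.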 A number with no mark means an inactive call. Calls of active or inactive are those of the source.

The test system of the assay is SR leukemia. Briefly: NCI-60 one-dose screen, 48 h (100 = growth as untreated, 0 = no growth, -100 = all killed). The conditions noted are these: 10 µM unless noted. The protocol: Growth inhibition of the SR human tumor cell line is measured as a screen for anti-cancer activity. Cells are grown in 96 well plates and exposed to the test compound for 48 hours. Compounds are tested at a single concentration, which is 10^-5 M for most compounds. The reported endpoint is percent growth (GI% or GIPRCNT), where numbers from 0 - 100% represent growth inhibition, and numbers from -100% - 0 represent cell death. For example, a value of 40 represents 60% growth inhibition. A value of 0 means no net growth occurred over the course of the experiment. A value of -40 indicates 40% of cells at the beginning of the experiment died by the end of the experiment. A value of -100 means all cells are dead at the end of the experiment.
NCI-60 Human Tumor Cell Lines Screen was performed using the standard one-dose NCI protocol, which is described in more detail at https://dtp.cancer.gov/discovery_development/nci-60/default.htm.
Compounds with GIPRCNT values below 10 were considered active. Activity score was based on GIPRCNT using the following formula: […]
Score is 0 for GIPRCNT values of 100 or above, 50 for GIPRCNT values of 0, and 100 for GIPRCNT values of -100.
For the molecule `CC(=O)/C(=C/c1ccc([N+](=O)[O-])cc1)C(=O)c1ccccc1`, the growth was -0.146% (active). Regarding `COc1cc(OC)c(C(=O)C(CN(C)C)CN(C)C)cc1OC`, the growth was -49.3% (active). Next, `Cc1ccc(CNc2c3ccccc3nc3ccccc23)cc1`: -0.81% (active); `S=c1nc2oc(-c3ccccc3)c(-c3ccccc3)c2c(/N=C\c2ccco2)[nH]1`: 86.3%; `CCN1C(=O)N(CC)C2C1NN=c1s/c(=C\c3cnc(C)n3C)c(=O)n12` (stereo not given): 25.3%. The same measure for `COc1cccc(/C=C/C(=O)c2cc3c(N)c(C(=O)Nc4cccc5ccccc45)sc3nc2C)c1`: 12.5%; for `CN1C(=O)/C(=C/c2ccc(C(=O)Nc3ncc(Cc4cccc(Cl)c4)s3)cc2)SC1=S`: 85.2%; for `O=C(CN1CCN(c2cc3c(cc2F)c(=O)c(C(=O)O)cn3C2CC2)CC1)N/N=C/c1ccco1`: 92.9%. As to `COc1ccc(Nc2ncccc2/C=C/C(=O)c2cc(OC)c(OC)c(OC)c2)cc1`, the growth is -22.4% (active).

Regarding `CC(=O)OC[C@]12CC[C@@H]([C@@H](C)c3nnc(-c4ccncc4)o3)[C@@H]1[C@H]1CC[C@@H]3[C@@]4(C)CC[C@H](OC(C)=O)C(C)(C)[C@@H]4CC[C@@]3(C)[C@]1(C)CC2`, the growth was 53.2%. The same measure for `CCN1C(=O)N(CC)C2C1NN=c1s/c(=C3\C(=O)N(CCC(C)C)c4ccccc43)c(=O)n12` (stereo not given): 16.7%; for `O=C1/C(=C\c2ccccn2)c2ccccc2N1c1c(Cl)cccc1Cl`: -4.3% (active).

`CCN(CC)CCCOc1ccc2ncnc(Nc3ccc(Oc4cccc(C(F)(F)F)c4)c(Cl)c3)c2c1`: the growth is -3.44% (active). As for `CO[C@H](C(=O)[C@@H](O)[C@@H](C)O)[C@@H]1Cc2cc3cc(O[C@H]4C[C@@H](O[C@H]5C[C@@H](O)[C@H](O)C(C)O5)[C@H](O)C(C)(O)O4)cc(O)c3c(O)c2C(=O)[C@H]1O[C@H]1C[C@@H](O[C@H]2C[C@@H](O[C@H]3C[C@@H](OC)[C@H](O)C(C)O3)[C@@H](O)C(C)O2)[C@H](O)C(C)O1` (stereo not given in full), the growth was 24%. Next, `CCCCCCCCCCCCCCCCCC1=NC(C)(C)CN1CC(C)O` (stereo not given): -13.6% (active). The same measure for `Clc1ccc(-c2cc(-c3ccccc3)nc(NCCNc3ccnc4cc(Cl)ccc34)n2)cc1`: 29.2%. Next, `COc1ccc(Cn2cc3c(c2-c2ccccc2)CCc2cnoc2-3)cc1`: 29.9%; `O=C(NCc1cccc(CNC(=O)Nc2nc3ccccc3[nH]2)c1)Nc1nc2ccccc2[nH]1`: 40.1%.

Take `O=c1nc(-c2ccccc2)c2cc(-c3ccc(C(F)(F)F)nc3)ccc2[nH]1`: the growth was 93.2%.

Take `Nc1nc(N)c2c(n1)NC(c1cccc(Nc3ccnc4cc(C(F)(F)F)ccc34)c1)CC(c1ccc(Br)cc1)=N2` (stereo not given): the growth was 0.0412% (active). For the molecule `Cc1nc2ccccc2c(/C=C/c2ccccc2)c1C(=O)/C=C/c1ccccc1`, the growth was 12.3%. Next, `C=CC(=O)Nc1ccc(Nc2nccc(-c3ccc(N4CCCC4)c(C#N)c3)n2)cc1`: -3.35% (active); `O=C(NNc1cnccn1)c1nc2cc(F)ccc2n2cccc12`: 3.73% (active); `NS(=O)(=O)c1ccc(NC(=O)/C(=C\c2ccc(Cl)cc2Cl)NC(=O)c2ccccc2)cc1`: 96.6%. The same measure for `CC1C(/C=N/NC(N)=S)C(C#N)(C#N)C1(C#N)C#N` (stereo not given): 85.6%; for `S=c1[nH]c(=S)c2c(-c3ccccc3)c(-c3ccccc3)oc2[nH]1`: 94.2%. Next, `FC(F)(F)c1ccc(Cn2cc(CSc3nc4ccccc4s3)nn2)cc1`: 96.3%; `Ic1ccccc1I`: 90.1%. Take `Cc1c(CN)cc(-c2ccc(Cl)cc2)n1-c1ccccc1`: the growth is 77.5%. Next, `Cc1c(Cl)cccc1C(=O)Nc1nc2c(s1)CN(C(=O)c1ccc(C(F)(F)F)cc1)CC2`: 21.3%; `C#Cc1cccc(Nc2nc(C)nc3cc(NC(=O)CCl)ccc23)c1`: -40.4% (active). The same measure for `Cc1ccc(/C=C/C(=O)Nc2ncc(Cc3ccc(F)cc3)s2)o1`: 18.9%; for `CCOC(=O)C(=Cc1ccc(-c2ccccc2)cc1)C(=O)OCC`: 4.01% (active); for `Nc1nc(N)c2c(n1)NC(c1cccc(Nc3ccnc4cc(C(F)(F)F)ccc34)c1)CC(c1ccccc1)=N2` (stereo not given): 4.11% (active).

Consider `CCNc1nc(O)c(/C=C2\C=Nc3ncccc32)s1`, for which the growth was 0.377% (active). With `C#COc1cccc(Nc2ncnc3cc(NC(=O)[C@@H](C)Cl)ccc23)c1`, the growth was 1.44% [6.25 µM] (active). For `CC1(C)C(N)=Nc2cc(OCCCN3Cc4ccccc4C3)c(OCC3CC3)cc21`, the growth is 32.4%. The same measure for `O=C(Nc1ccccc1O)c1ccc(CNC(=O)c2ccsc2Nc2ccnc(C(F)(F)F)c2)cc1`: 22%; for `Cc1ccc(-c2nc(N3CCNCC3)c3oc(-c4ccc(C)cc4)nc3n2)cc1`: -49.2% (active). The same measure for `COc1ccc(C(=O)Cn2c(C(=O)c3ccc(Cl)cc3)nc3ccccc32)cc1`: 26.9%.
